The supplement of paper PMC10646978
± gives the standard deviation.

Key:
Conditions in all cases: modulator concentration 10 µM
[1] = test system: RAW-Dual (murine macrophage reporter line); experiment: NF-kB reporter (SEAP) activity fold change vs agonist alone; higher = enhanced NF-kB activity
How it was run: (§1)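 In 384-well plates holding 50 000 RAW-Dual murine macrophage reporter cells per well, compound at 10 μM final was pre-incubated for 1 hour at 37 °C, after which a PRR agonist was added overnight. Supernatant SEAP read with QUANTI-Blue at 620 nm absorbance reported NF-κB, and Lucia luciferase read with QUANTI-Luc luminescence reported IRF. Fold change values come from dividing each reporter signal by the mean of agonist-only control wells on the same plate, averaged over replicate plates with propagated errors.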

[2] = test system: RAW-Dual (murine macrophage reporter line); experiment: IRF reporter (Lucia luciferase) activity fold change vs agonist alone; higher = enhanced IRF activity
How it was run: as §1

[3] = test system: RAW-Dual (murine macrophage reporter line); experiment: viability score (confluency relative to resting cells, overnight) (fraction); higher = more viable, active = viable (0.7 or more)
How it was run: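 In 384-well plates, RAW-Dual macrophages received compound at a final 10 μM overnight. Two confluency masks were then made with IncuCyte software from IncuCyte images of all imaged wells. The viability score is defined as confluency relative to resting cells. Passing the cutoff required both masks to lie above 70% of resting cells.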

[4] = agonist: CpG ODN 1826 0.5 ug/mL

| Structure (SMILES) | NF-kB reporter [1, 4] | NF-kB reporter ([1]; agonist: LPS 0.1 ug/mL) | NF-kB reporter ([1]; agonist: MPLA […]) | IRF reporter ([2]; agonist: 3'3'-cGAMP 10 ug/mL) | IRF reporter ([2]; agonist: LPS 0.1 ug/mL) | IRF reporter ([2]; agonist: MPLA […]) | viability score [3] |
| --- | --- | --- | --- | --- | --- | --- | --- |
| CN(C)CCC(c1ccc(Cl)cc1)c1ccccn1.O=C(O)/C=C\C(=O)O (configuration not stated) | 1.02 ± 0.14 | 1.08 ± 0.23 | 1.1 ± 0.13 | 0.799 ± 0.042 | 1.23 ± 0.14 | 1.11 ± 0.085 | 0.995 (active) |
| COc1ccc(C2SCc3cc(C)c(C)cc3CS2)cc1OC | 0.831 ± 0.11 | 0.826 ± 0.069 | 1.1 ± 0.1 | 0.965 ± 0.045 | 1.4 ± 0.087 | 1.64 ± 0.14 | 1.01 (active) |
| O=C1NC(=O)c2c1cc1ccccc1c2-c1ccccc1 | 0.996 ± 0.18 | 0.979 ± 0.077 | 0.952 ± 0.15 | 0.887 ± 0.031 | 1.2 ± 0.2 | 1.35 ± 0.3 | 0.998 (active) |
| CN(C)CCCN1c2ccccc2Sc2ccc(Cl)cc21.Cl | 0.377 ± 0.029 | 0.997 ± 0.096 | 1.87 ± 0.041 | 1.07 ± 0.073 | 1.13 ± 0.1 | 1.37 ± 0.17 | 0.306 (inactive) |
| COC(CNS(=O)(=O)c1ccccc1Br)c1ccc(Cl)s1 (configuration not stated) | 0.968 ± 0.32 | 1.08 ± 0.1 | 1.07 ± 0.071 | 1.18 ± 0.039 | 1.01 ± 0.12 | 1.21 ± 0.24 | 0.959 (active) |
| N#Cc1cc2c(nc1N1CC(Cn3nc(C4CC4)ccc3=O)C1)CCC2 | 1.44 ± 0.078 | 1.21 ± 0.099 | 1.63 ± 0.24 | 0.866 ± 0.12 | 1.03 ± 0.17 | 1.18 ± 0.34 | 0.946 (active) |
| CC1CC(=CC=CN(C)C)C(=O)C(=CC=CN(C)C)C1 (configuration not stated) | 1.04 ± 0.17 | 1 ± 0.085 | 0.917 ± 0.099 | 0.888 ± 0.043 | 1.22 ± 0.23 | 1.32 ± 0.28 | 1 (active) |
| O=c1cc(-c2ccc(O)cc2)oc2cc(OC3OC(CO)C(O)C(O)C3O)cc(O)c12 (configuration not stated) | 1.14 ± 0.11 | 1.06 ± 0.072 | 1.05 ± 0.022 | 0.911 ± 0.094 | 0.966 ± 0.05 | 1.01 ± 0.086 | 0.998 (active) |
| Cc1cc(O)c(C(C)C)cc1NC(=O)c1cc(C(C)(C)C)oc1C | 1.22 ± 0.12 | 0.884 ± 0.083 | 1.76 ± 0.13 | 0.562 ± 0.025 | 0.998 ± 0.048 | 2.71 ± 0.29 | 0.797 (active) |
| O=C(O)CCCCCN1C(=O)c2ccccc2C1=O | 0.968 ± 0.089 | 0.988 ± 0.074 | 1.04 ± 0.099 | 1.03 ± 0.034 | 1.35 ± 0.19 | 1.5 ± 0.23 | 1.03 (active) |
| Cc1cc(OCCCOc2cccc3cccnc23)ccc1Cl | 0.752 ± 0.06 | 1.02 ± 0.058 | 0.864 ± 0.052 | 0.998 ± 0.025 | 1.14 ± 0.18 | 1.03 ± 0.27 | 1 (active) |
| COc1cc2c(cc1OC)C(=O)C(CC1CCN(Cc3ccccc3)CC1)C2.Cl (configuration not stated) | 0.127 ± 0.011 | 0.947 ± 0.072 | 1.46 ± 0.14 | 0.791 ± 0.067 | 1.15 ± 0.25 | 1.29 ± 0.22 | 0.959 (active) |
| CC(=NNC(=O)CNc1ccccc1C)c1ccc(Br)cc1 | 1.09 ± 0.093 | 1.01 ± 0.14 | 1.03 ± 0.098 | 0.998 ± 0.032 | 1.23 ± 0.13 | 1.38 ± 0.19 | 0.982 (active) |
| O=C(C=Cc1ccc(Br)cc1)c1c(-c2ccccc2)c2cc(Cl)ccc2[nH]c1=O | 0.876 ± 0.068 | 0.792 ± 0.055 | 1.03 ± 0.099 | 0.858 ± 0.039 | 1.4 ± 0.09 | 1.5 ± 0.16 | 0.997 (active) |
| N#CC(=Cc1ccc(-c2ccc(Cl)cc2)o1)C(N)=O | 0.783 ± 0.062 | 0.875 ± 0.14 | 1.13 ± 0.1 | 1.07 ± 0.049 | 1.43 ± 0.1 | 1.63 ± 0.18 | 1.02 (active) |
| FC(F)(F)c1ccnc(NC2CCN(c3ncnc4c3CCCC4)CC2)n1 | 0.884 ± 0.083 | 1.35 ± 0.11 | 1.86 ± 0.081 | 1.21 ± 0.069 | 1.65 ± 0.16 | 1.59 ± 0.18 | 0.318 (inactive) |
| Cc1cc(/C=C/C#N)cc(C)c1Nc1ccnc(Nc2ccc(C#N)cc2)n1 | 0.602 ± 0.17 | 0.605 ± 0.044 | 1.3 ± 0.12 | 0.209 ± 0.014 | 0.662 ± 0.071 | 0.886 ± 0.13 | 0.985 (active) |
| Cc1cc(OCC(O)CN2CCCCC2C)cc(C)c1Cl.Cl (configuration not stated) | 0.79 ± 0.15 | 0.97 ± 0.08 | 0.796 ± 0.048 | 0.955 ± 0.048 | 1.2 ± 0.17 | 1.25 ± 0.23 | 0.923 (active) |
| O=C(NCCNC(=O)c1ccccc1Cl)c1ccc(NC(=O)C2CC2)cc1 | 0.924 ± 0.04 | 1.01 ± 0.084 | 1.67 ± 0.56 | 1.02 ± 0.052 | 1.36 ± 0.25 | 1.69 ± 0.5 | 0.98 (active) |
| CCOC(N)=O | 0.962 ± 0.13 | 1.09 ± 0.24 | 0.948 ± 0.068 | 0.927 ± 0.057 | 1.32 ± 0.28 | 1.02 ± 0.14 | 1.01 (active) |
| COc1nn(C)cc1C(=O)Nc1ccc(C(=O)NCCN2CCOCC2)cc1 | 1.02 ± 0.052 | 1.03 ± 0.083 | 0.893 ± 0.042 | 0.979 ± 0.049 | 1.28 ± 0.096 | 1.13 ± 0.23 | 0.994 (active) |
| Oc1c(Cl)cc(Cl)cc1Sc1cc(Cl)cc(Cl)c1O | 1.18 ± 0.11 | 0.917 ± 0.061 | 3.21 ± 0.07 | 0.564 ± 0.031 | 1.03 ± 0.16 | 1.1 ± 0.21 | 0.441 (inactive) |
| CC(=O)OCCN(CCOC(C)=O)c1c(C)[nH]c(=O)[nH]c1=O | 0.864 ± 0.067 | 0.809 ± 0.079 | 0.994 ± 0.089 | 0.976 ± 0.05 | 1.52 ± 0.093 | 1.7 ± 0.17 | 1.02 (active) |
| COc1ccc(Br)cc1S(=O)(=O)NCc1ccccc1 | 1.23 ± 0.3 | 0.932 ± 0.054 | 1.06 ± 0.11 | 1.18 ± 0.046 | 1.19 ± 0.13 | 1.21 ± 0.16 | 0.928 (active) |
| COc1nc(C)cnc1NS(=O)(=O)c1cccnc1-c1ccc(-c2nnco2)cc1 | 0.964 ± 0.21 | 0.98 ± 0.18 | 1 ± 0.09 | 0.852 ± 0.047 | 0.982 ± 0.26 | 1.06 ± 0.24 | 0.979 (active) |
| COc1ccc(-c2oc(N=Cc3ccccc3O)c(C#N)c2-c2ccc(OC)cc2)cc1 | 0.895 ± 0.075 | 1.21 ± 0.079 | 0.997 ± 0.035 | 0.921 ± 0.2 | 1.05 ± 0.089 | 1.12 ± 0.18 | 1 (active) |
